Reference: the supplement of paper PMC10849652
The full data set covers some 8,800 targets. This sample favours those with a hit. About 0.5% of all pairs of compound and target were hits. Values without a mark were called inactive.

compound: CNC(=O)c1ccc(Nc2ncc(C(F)(F)F)c(NCc3nccnc3N(C)S(C)(=O)=O)n2)cc1 [defactinib]; assay: log2 fold change, soluble protein after heating vs DMSO (PISA); higher = thermal stabilisation; K562 lysate, 10 uM; active = over 0.2 and 3.5 SD of the protein, either way, in both replicates (recomputed)
Procedure, shortened: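 Quantification was by TMTpro 16plex LC-MS/MS with equalised channel sums, applied to the supernatant after 21,000xg for 90 min. Samples were crude K562 extract at 1 mg/mL protein in PBS pH 7.4 with 1 mM MgCl2, treated with 10 μM compound for 30 min, heated for 3 min across 48°C-58°C, pooled and brought to 0.5% NP-40 at 4°C. Values are log-two fold changes in thermal stability relative to solvent controls, from duplicates.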

Chain of UniProt Q7L8L6 (Q7L8L6 whole entry, looked up): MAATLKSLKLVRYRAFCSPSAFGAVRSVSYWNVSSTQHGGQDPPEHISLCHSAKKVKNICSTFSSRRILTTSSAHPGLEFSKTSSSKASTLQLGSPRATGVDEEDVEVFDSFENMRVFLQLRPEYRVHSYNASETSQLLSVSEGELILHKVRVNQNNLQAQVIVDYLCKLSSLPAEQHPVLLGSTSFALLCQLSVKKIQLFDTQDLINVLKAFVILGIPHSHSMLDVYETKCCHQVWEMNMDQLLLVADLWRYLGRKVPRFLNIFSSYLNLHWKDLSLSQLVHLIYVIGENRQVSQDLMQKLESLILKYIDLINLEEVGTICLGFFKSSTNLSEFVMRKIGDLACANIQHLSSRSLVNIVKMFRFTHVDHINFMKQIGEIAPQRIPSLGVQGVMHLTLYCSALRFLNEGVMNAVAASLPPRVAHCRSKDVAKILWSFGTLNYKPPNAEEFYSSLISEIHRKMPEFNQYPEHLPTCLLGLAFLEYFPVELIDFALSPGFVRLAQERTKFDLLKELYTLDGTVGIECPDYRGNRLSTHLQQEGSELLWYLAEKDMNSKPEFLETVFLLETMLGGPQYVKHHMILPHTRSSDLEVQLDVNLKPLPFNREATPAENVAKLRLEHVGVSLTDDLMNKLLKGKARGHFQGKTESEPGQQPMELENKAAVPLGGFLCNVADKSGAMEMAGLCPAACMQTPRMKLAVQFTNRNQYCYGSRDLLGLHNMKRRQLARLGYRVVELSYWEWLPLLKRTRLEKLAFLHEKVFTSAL
Chain of UniProt Q9NX74 (Q9NX74 whole entry, looked up): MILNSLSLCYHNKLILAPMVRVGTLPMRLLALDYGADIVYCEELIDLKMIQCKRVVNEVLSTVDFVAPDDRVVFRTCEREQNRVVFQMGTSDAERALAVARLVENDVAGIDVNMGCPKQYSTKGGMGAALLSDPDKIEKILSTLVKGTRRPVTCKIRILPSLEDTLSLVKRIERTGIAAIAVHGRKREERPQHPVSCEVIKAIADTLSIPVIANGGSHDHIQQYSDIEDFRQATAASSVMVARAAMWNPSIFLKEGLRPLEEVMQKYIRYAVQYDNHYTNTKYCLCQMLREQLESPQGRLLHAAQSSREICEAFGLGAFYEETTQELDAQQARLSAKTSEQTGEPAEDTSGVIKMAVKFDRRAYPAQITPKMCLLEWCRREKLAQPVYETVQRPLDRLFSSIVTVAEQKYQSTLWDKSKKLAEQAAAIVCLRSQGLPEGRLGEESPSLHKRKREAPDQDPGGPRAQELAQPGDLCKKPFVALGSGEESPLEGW
Chain of UniProt Q9UJ14 (Q9UJ14 whole entry, looked up): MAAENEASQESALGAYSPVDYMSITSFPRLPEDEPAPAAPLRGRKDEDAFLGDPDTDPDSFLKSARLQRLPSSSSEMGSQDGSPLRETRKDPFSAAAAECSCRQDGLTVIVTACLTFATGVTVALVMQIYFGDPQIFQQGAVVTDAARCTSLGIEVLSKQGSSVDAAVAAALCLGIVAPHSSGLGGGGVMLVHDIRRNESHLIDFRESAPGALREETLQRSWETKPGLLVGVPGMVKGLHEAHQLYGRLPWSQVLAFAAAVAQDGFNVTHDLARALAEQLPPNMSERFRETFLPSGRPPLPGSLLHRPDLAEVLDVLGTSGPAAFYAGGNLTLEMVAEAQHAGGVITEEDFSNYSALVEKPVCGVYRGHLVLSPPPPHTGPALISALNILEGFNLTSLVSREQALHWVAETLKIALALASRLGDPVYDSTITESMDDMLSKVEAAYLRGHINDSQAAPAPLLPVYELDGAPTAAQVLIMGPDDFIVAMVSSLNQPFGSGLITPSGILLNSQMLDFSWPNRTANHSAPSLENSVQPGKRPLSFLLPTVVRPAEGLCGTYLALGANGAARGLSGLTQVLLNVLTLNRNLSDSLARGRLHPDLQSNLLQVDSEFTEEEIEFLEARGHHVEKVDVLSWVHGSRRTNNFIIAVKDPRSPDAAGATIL
Chain of UniProt P54852 (P54852 whole entry, looked up): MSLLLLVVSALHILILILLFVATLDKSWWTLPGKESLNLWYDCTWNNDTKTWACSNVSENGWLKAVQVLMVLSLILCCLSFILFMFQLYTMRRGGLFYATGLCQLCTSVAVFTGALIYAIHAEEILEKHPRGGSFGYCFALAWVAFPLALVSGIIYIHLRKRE
Chain of UniProt Q8N5C7 (Q8N5C7 whole entry, looked up): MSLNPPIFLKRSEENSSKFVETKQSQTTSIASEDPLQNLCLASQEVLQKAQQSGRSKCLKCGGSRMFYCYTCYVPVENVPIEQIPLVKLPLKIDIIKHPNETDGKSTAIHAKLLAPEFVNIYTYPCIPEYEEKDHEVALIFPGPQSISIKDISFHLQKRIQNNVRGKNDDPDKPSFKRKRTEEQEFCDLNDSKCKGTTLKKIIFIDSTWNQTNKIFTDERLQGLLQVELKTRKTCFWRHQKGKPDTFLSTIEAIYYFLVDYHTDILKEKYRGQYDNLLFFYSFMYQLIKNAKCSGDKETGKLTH
Chain of UniProt Q9BPY3 (Q9BPY3 whole entry, looked up): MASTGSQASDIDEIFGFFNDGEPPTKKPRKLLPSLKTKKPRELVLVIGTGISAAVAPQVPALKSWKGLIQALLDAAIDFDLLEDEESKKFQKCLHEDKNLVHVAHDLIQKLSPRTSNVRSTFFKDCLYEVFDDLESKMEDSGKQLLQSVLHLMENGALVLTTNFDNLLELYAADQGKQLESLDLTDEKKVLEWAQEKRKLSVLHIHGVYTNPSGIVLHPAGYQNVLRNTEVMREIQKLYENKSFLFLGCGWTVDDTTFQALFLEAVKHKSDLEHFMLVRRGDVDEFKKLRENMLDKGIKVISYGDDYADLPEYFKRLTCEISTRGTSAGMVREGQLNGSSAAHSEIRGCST
Chain of UniProt Q15125 (Q15125 whole entry, looked up): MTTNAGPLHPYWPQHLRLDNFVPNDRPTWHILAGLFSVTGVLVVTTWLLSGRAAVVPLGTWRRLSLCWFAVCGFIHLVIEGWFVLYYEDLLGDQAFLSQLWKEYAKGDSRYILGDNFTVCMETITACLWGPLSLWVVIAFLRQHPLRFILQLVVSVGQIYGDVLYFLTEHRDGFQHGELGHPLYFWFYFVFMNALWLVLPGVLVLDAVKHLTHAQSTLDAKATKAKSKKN
Chain of UniProt P22830 (P22830 whole entry, looked up): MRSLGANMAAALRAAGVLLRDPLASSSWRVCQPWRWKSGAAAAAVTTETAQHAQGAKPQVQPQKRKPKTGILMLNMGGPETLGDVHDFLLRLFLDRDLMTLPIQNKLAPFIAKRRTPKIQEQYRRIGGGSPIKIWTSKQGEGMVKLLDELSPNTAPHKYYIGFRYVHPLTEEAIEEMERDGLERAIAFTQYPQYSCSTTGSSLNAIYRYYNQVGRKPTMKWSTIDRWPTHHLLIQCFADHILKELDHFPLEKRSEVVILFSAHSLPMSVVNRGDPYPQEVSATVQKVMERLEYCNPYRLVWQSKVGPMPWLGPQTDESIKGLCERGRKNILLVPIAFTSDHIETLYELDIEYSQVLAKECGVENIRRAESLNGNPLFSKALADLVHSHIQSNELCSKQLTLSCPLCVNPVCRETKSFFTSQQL
Chain of UniProt Q9NZN4 (Q9NZN4 whole entry, looked up): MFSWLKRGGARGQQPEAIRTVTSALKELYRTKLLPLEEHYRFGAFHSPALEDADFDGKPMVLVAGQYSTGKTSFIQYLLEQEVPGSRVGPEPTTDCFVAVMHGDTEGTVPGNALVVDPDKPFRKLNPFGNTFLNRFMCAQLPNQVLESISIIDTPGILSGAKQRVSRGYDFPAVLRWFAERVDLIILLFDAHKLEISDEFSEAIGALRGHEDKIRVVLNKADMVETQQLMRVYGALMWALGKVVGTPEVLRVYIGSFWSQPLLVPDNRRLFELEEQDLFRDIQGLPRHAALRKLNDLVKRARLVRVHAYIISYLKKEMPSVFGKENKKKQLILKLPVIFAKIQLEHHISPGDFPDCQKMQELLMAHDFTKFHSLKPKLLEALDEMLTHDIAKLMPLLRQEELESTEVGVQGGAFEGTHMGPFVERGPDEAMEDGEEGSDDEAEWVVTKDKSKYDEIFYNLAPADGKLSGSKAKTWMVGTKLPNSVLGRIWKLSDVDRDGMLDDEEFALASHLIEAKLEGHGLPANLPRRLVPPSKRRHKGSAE
Chain of UniProt Q9Y285 (Q9Y285 whole entry, looked up): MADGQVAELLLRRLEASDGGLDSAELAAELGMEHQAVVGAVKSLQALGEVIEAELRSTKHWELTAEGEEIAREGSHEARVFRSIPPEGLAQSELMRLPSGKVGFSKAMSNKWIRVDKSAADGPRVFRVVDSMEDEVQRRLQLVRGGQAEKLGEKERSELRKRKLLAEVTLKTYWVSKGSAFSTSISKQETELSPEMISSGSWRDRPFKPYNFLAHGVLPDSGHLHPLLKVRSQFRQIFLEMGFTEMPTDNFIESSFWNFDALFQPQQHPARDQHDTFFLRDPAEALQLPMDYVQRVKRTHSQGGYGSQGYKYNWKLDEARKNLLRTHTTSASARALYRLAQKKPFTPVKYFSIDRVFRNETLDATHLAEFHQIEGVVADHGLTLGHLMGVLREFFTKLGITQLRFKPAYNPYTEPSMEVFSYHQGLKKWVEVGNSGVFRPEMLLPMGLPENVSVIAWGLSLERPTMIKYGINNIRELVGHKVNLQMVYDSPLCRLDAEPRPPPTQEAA
Chain of UniProt P48507 (P48507 whole entry, looked up): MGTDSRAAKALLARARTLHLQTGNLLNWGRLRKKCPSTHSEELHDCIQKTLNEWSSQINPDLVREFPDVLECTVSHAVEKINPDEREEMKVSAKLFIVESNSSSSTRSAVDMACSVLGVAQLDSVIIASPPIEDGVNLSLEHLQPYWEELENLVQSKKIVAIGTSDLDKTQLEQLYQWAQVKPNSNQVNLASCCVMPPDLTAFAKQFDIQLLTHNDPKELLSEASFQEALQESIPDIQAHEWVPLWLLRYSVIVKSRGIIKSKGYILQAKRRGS
Chain of UniProt Q8WWZ3 (Q8WWZ3 whole entry, looked up): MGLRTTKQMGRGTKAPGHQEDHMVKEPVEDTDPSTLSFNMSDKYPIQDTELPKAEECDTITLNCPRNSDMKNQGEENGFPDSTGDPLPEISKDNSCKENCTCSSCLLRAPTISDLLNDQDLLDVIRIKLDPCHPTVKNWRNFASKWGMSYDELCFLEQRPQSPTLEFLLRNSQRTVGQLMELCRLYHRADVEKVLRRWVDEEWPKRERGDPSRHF

Row | Target | log2 fold change
1 | FARSA (UniProt Q9Y285) | 0.045
2 | FECH isoform 2 (UniProt P22830) | -0.056
3 | EBP (UniProt Q15125) | 0.028
4 | EP300 (UniProt Q09472) | 0.066
5 | EP400 isoform 5 (UniProt Q96L91) | 0.01
6 | ESRRA (UniProt P11474) | -0.086
7 | DUS2 (UniProt Q9NX74) | 0.016
8 | GCLM (UniProt P48507) | 0.003
9 | GGT7 (UniProt Q9UJ14) | 0.066
10 | EMP3 (UniProt P54852) | 0.009
11 | FANCI (UniProt Q9NVI1) | 0.01
12 | FAM118B (UniProt Q9BPY3) | 0.037
13 | GFPT1 (UniProt Q06210) | 0.01
14 | FKBP1A (UniProt P62942) | 0.144
15 | EDARADD (UniProt Q8WWZ3) | 0.009
16 | FIBP (UniProt O43427) | 0.1
17 | EHD2 (UniProt Q9NZN4) | 0.032
18 | FADS1, A0A0A0MR51 | 0.084
19 | GALNT2 (UniProt Q10471) | 0.008
20 | FASTKD5 (UniProt Q7L8L6) | 0.011
21 | FBLL1 (UniProt A6NHQ2) | 0.047
22 | DTWD1 (UniProt Q8N5C7) | -0.032
23 | GGA2 (UniProt Q9UJY4) | -0.029
24 | FYB1 isoform 3 (UniProt O15117) | 0.033
